{"source": "the OligoGym collection"}
{"target": "CD48", "test": "pooled miR-30 sensor sort-seq; sequence = guide strand", "settings": "shRNA"}
{"sequence": "TGAGGATCAAGTCTGACCCTGC", "sensor-assay potency score (higher = more potent)": 0.0902}
{"sequence": "TTCAGAGTCACGTTGCTGCCGG", "sensor-assay potency score (higher = more potent)": -0.426}
{"sequence": "TGATCTTCCATTCTTGCTCATT", "sensor-assay potency score (higher = more potent)": -1.23}
{"sequence": "TTGGCAAGTATAACACCTGGAG", "sensor-assay potency score (higher = more potent)": -0.157}
{"sequence": "TTCTACAATCTTCTGGTCGAAA", "sensor-assay potency score (higher = more potent)": -0.694}
{"sequence": "TTAGATTTTCTGGAATCCCATT", "sensor-assay potency score (higher = more potent)": -1.01}
{"sequence": "TTGATCTTCCATTCTTGCTCAT", "sensor-assay potency score (higher = more potent)": 0.311}
{"sequence": "TACAGGGTCAAGCACTTGCAGC", "sensor-assay potency score (higher = more potent)": -1.55}
{"sequence": "TTGGATTCAAAGTACTTAGATT", "sensor-assay potency score (higher = more potent)": -1.05}
{"target": "CD58", "test": "pooled miR-30 sensor sort-seq; sequence = guide strand", "settings": "shRNA"}
{"sequence": "TTGTTTTTTCCATAGGACCTCT", "sensor-assay potency score (higher = more potent)": -0.0433}
{"sequence": "TACATGTTGTAATTACTGCTAA", "sensor-assay potency score (higher = more potent)": -0.161}
{"sequence": "TTTAAAGGCACATTGCTTGGTA", "sensor-assay potency score (higher = more potent)": 0.706}
{"sequence": "TTATCCTTTTGTTTTTTCCATA", "sensor-assay potency score (higher = more potent)": -1.18}
{"sequence": "TAATAAGTTGATGACAGCCAAA", "sensor-assay potency score (higher = more potent)": -1.7}
{"sequence": "TTACAAAAGTATCTACATCATC", "sensor-assay potency score (higher = more potent)": -0.687}
{"sequence": "TATAAGTGCATATCTGTGTCTT", "sensor-assay potency score (higher = more potent)": 0.724}
{"sequence": "TTGAGTTACGTTTACATTGCTC", "sensor-assay potency score (higher = more potent)": -0.143}
{"sequence": "TTAAAATATATACTGGTTGAGT", "sensor-assay potency score (higher = more potent)": -0.467}
{"sequence": "TAAAAGATGAGAAAGCTCTGAA", "sensor-assay potency score (higher = more potent)": 0.844}
{"sequence": "TATACAGCACAATACATGTTGT", "sensor-assay potency score (higher = more potent)": -0.688}
{"sequence": "TAATGCTCTGGTATCATGCATT", "sensor-assay potency score (higher = more potent)": -0.599}
{"sequence": "ATATACAGCACAATACATGTTG", "sensor-assay potency score (higher = more potent)": 0.0974}
{"sequence": "TACAGCACAATACATGTTGTAA", "sensor-assay potency score (higher = more potent)": -0.704}
{"sequence": "TTGCTCCATAGGACAATCCCAT", "sensor-assay potency score (higher = more potent)": -1.06}
{"sequence": "TTCATATACAGCACAATACATG", "sensor-assay potency score (higher = more potent)": -1.42}
{"sequence": "TTTCATACTCATCTTCATCTGA", "sensor-assay potency score (higher = more potent)": 0.555}
{"sequence": "TAAAGAAAGAACTTCATGGTAT", "sensor-assay potency score (higher = more potent)": 0.701}
{"sequence": "TAAAATAATTTAGTTATGCTGT", "sensor-assay potency score (higher = more potent)": -0.222}
{"sequence": "TTAAAAGATGAGAAAGCTCTGA", "sensor-assay potency score (higher = more potent)": -0.214}
{"sequence": "TTTGTTGGGAAAAACAGCTGAT", "sensor-assay potency score (higher = more potent)": -0.0646}
{"sequence": "TTGTGGAAGATCATTTTCCATC", "sensor-assay potency score (higher = more potent)": -1.11}
{"sequence": "TTCTTCTTAAAGCAGCTGCTTC", "sensor-assay potency score (higher = more potent)": -0.594}
{"target": "CD86", "test": "pooled miR-30 sensor sort-seq; sequence = guide strand", "settings": "shRNA"}
{"sequence": "TAACTGTTGGAAGTACAGCTGT", "sensor-assay potency score (higher = more potent)": -0.0777}
{"sequence": "TTCTGTGACATTATCTTGAGAT", "sensor-assay potency score (higher = more potent)": 0.246}
{"sequence": "AACACTGTCAAATTTCTCTTTG", "sensor-assay potency score (higher = more potent)": -0.375}
{"sequence": "TTATATTAGAAATTGGTACTAT", "sensor-assay potency score (higher = more potent)": 0.249}
{"sequence": "AAGATGGTCATATTGCTCGTAA", "sensor-assay potency score (higher = more potent)": -0.638}
{"sequence": "TGATACATTGATACAAGCCCTT", "sensor-assay potency score (higher = more potent)": -0.31}
{"sequence": "TTTTCTCTTTTCTTGGTCTGTT", "sensor-assay potency score (higher = more potent)": -0.104}
{"sequence": "ATTGAAATAAGCTTGAATCTTC", "sensor-assay potency score (higher = more potent)": 0.247}
